Test system: Salmonella enterica serovar Typhimurium 14028s
Experiment: approximate change in surviving CFU after surface colonization relative to water-only control (log10 CFU/mL change); higher = more surviving bacteria (less inhibition of surface colonization)
Settings: not stated (Biolog proprietary concentration), surface: plastic 96-well plate, 20-24 h at 25 °C

O[C@@H]1[C@@H](O)[C@@H](O)CO[C@H]1O [L-Arabinose]
approximate change in surviving CFU (log10) (Biolog plate: PM1, Biolog well: A2): 0.837

O=C(O)[C@@H](O)[C@@H](O)[C@H](O)[C@@H](O)C(=O)O [D-Saccharic Acid]
approximate change in surviving CFU (log10) (Biolog plate: PM1, Biolog well: A4): 0.708

O=C(O)CCC(=O)O [Succinic Acid]
approximate change in surviving CFU (log10) (Biolog plate: PM1, Biolog well: A5): 0.515

OC[C@H]1O[C@H](O[C@H]2O[C@H](CO)[C@@H](O)[C@H](O)[C@H]2O)[C@H](O)[C@@H](O)[C@@H]1O [D-Trehalose]
approximate change in surviving CFU (log10) (Biolog plate: PM1, Biolog well: A10): 1.59

OC[C@H]1OC(O)[C@@H](O)[C@@H](O)[C@@H]1O (stereo partly drawn) [D-Mannose]
approximate change in surviving CFU (log10) (Biolog plate: PM1, Biolog well: A11): 1.93

C[C@H](O)[C@@H](O)[C@@H](O)[C@H](O)C=O [L-Fucose]
approximate change in surviving CFU (log10) (Biolog plate: PM1, Biolog well: B4): 1.33

O=C[C@H](O)[C@@H](O)[C@H](O)[C@H](O)COP(=O)(O)O [D-Glucose-6-Phosphate]
approximate change in surviving CFU (log10) (Biolog plate: PM1, Biolog well: C1): 1.22

OC[C@H]1O[C@H](O[C@H]2[C@H](O)[C@@H](O)[C@H](O)O[C@@H]2CO)[C@H](O)[C@@H](O)[C@@H]1O [Maltose]
approximate change in surviving CFU (log10) (Biolog plate: PM1, Biolog well: C10): 1.57

O=C(O)CCC(=O)C(=O)O [a-Keto-Glutaric Acid]
approximate change in surviving CFU (log10) (Biolog plate: PM1, Biolog well: D6): 1.19

CO[C@H]1O[C@H](CO)[C@H](O)[C@H](O)[C@H]1O [a-Methyl-D-Galactoside]
approximate change in surviving CFU (log10) (Biolog plate: PM1, Biolog well: D8): 1.72

OC[C@H]1O[C@@H](O[C@H]2[C@H](O)[C@@H](O)[C@@H](O)O[C@@H]2CO)[C@H](O)[C@@H](O)[C@H]1O [a-D-Lactose]
approximate change in surviving CFU (log10) (Biolog plate: PM1, Biolog well: D9): 1.05

O=P(O)(O)O[C@H]1O[C@H](CO)[C@@H](O)[C@H](O)[C@H]1O [D-Glucose-1-Phosphate]
approximate change in surviving CFU (log10) (Biolog plate: PM1, Biolog well: E3): 1.4

NCC(=O)N[C@@H](CC(=O)O)C(=O)O [Glycyl-L-Aspartic Acid]
approximate change in surviving CFU (log10) (Biolog plate: PM1, Biolog well: F1): 0.929

O=C(O)CC(Br)C(=O)O (stereo unspecified) [Bromo Succinic Acid]
approximate change in surviving CFU (log10) (Biolog plate: PM1, Biolog well: F6): -0.901

O=C(O)[C@@H](O)[C@H](O)[C@H](O)[C@@H](O)C(=O)O [Mucic Acid]
approximate change in surviving CFU (log10) (Biolog plate: PM1, Biolog well: F8): 1.38

C[C@H](N)C(=O)NCC(=O)O [L-Alanyl-Glycine]
approximate change in surviving CFU (log10) (Biolog plate: PM1, Biolog well: G6): 0.966

COC(=O)CCC(=O)O [Mono Methyl Succinate]
approximate change in surviving CFU (log10) (Biolog plate: PM1, Biolog well: G9): -1.74

O=C(O)C[C@@H](O)C(=O)O [D-Malic Acid]
approximate change in surviving CFU (log10) (Biolog plate: PM1, Biolog well: G11): 1.05

O=C(O)Cc1ccc(O)cc1 [p-Hydroxy Phenyl Acetic Acid]
approximate change in surviving CFU (log10) (Biolog plate: PM1, Biolog well: H2): -2.12

O=C[C@H](O)[C@H](O)[C@@H](O)CO [L-Lyxose]
approximate change in surviving CFU (log10) (Biolog plate: PM1, Biolog well: H6): -0.987

OC[C@H]1O[C@@H]2O[C@H]3[C@H](O)[C@@H](O)[C@@H](O[C@H]4[C@H](O)[C@@H](O)[C@@H](O[C@H]5[C@H](O)[C@@H](O)[C@@H](O[C@H]6[C@H](O)[C@@H](O)[C@@H](O[C@H]7[C@H](O)[C@@H](O)[C@@H](O[C@H]8[C@H](O)[C@@H](O)[C@@H](O[C@H]1[C@H](O)[C@H]2O)O[C@@H]8CO)O[C@@H]7CO)O[C@@H]6CO)O[C@@H]5CO)O[C@@H]4CO)O[C@@H]3CO [b-Cyclodextrin]
approximate change in surviving CFU (log10) (Biolog plate: PM2, Biolog well: A4): 1.01

OC[C@H]1O[C@H](OC[C@H]2O[C@H](O[C@H]3[C@H](O)[C@@H](O)[C@@H](O)O[C@@H]3CO)[C@H](O)[C@@H](O)[C@@H]2O[C@H]2O[C@H](CO)[C@@H](O)[C@H](O)[C@H]2O)[C@H](O)[C@@H](O)[C@@H]1O [Glycogen]
approximate change in surviving CFU (log10) (Biolog plate: PM2, Biolog well: A8): 0.944

OC[C@@H](O)[C@@H](O[C@@H]1O[C@H](CO)[C@H](O)[C@H](O)[C@H]1O)[C@H](O)[C@@H](O)CO [Lactitol]
approximate change in surviving CFU (log10) (Biolog plate: PM2, Biolog well: C3): 1.05

O=C(CO)[C@@H](O)[C@@H](O)[C@H](O)CO [D-Tagatose]
approximate change in surviving CFU (log10) (Biolog plate: PM2, Biolog well: D6): 0.859

OC[C@@H](O)[C@H](O)[C@@H](O)CO [Xylitol]
approximate change in surviving CFU (log10) (Biolog plate: PM2, Biolog well: D8): 1.01

CCCC(=O)C(=O)O [a-Keto-Valeric Acid]
approximate change in surviving CFU (log10) (Biolog plate: PM2, Biolog well: E10): -0.966

CC(O)C(C)O (stereo unspecified) [2,3-Butanediol]
approximate change in surviving CFU (log10) (Biolog plate: PM2, Biolog well: H10): -0.708

CN [Methylamine]
approximate change in surviving CFU (log10) (Biolog plate: PM3, Biolog well: D5): -1.05

Nc1ccn([C@@H]2O[C@H](CO)[C@@H](O)[C@H]2O)c(=O)n1 [Cytidine]
approximate change in surviving CFU (log10) (Biolog plate: PM3, Biolog well: F4): 0.386

O=C1NC(=O)C(=O)C(=O)N1 [Alloxan]
approximate change in surviving CFU (log10) (Biolog plate: PM3, Biolog well: G4): -3.16

C[C@H](N)C(=O)N[C@@H](CCC(=O)O)C(=O)O
approximate change in surviving CFU (log10) (Biolog plate: PM3, Biolog well: H3): 0.451

C[C@H](N)C(=O)NCC(=O)O
approximate change in surviving CFU (log10) (Biolog plate: PM3, Biolog well: H4): -0.322

NCC(=O)N[C@@H](CC(N)=O)C(=O)O
approximate change in surviving CFU (log10) (Biolog plate: PM3, Biolog well: H8): 0.107

OC[C@@H](O)[C@@H](O)[C@H](O)[C@@H](O)CO [D-Sorbitol]
approximate change in surviving CFU (log10) (Biolog plate: PM1, Biolog well: B2): 1.61

O=P(O)(O)OC[C@H](O)CO (racemic) [D,L-a-Glycerol-Phosphate]
approximate change in surviving CFU (log10) (Biolog plate: PM1, Biolog well: B7): 1.31

OC[C@@H](O)[C@@H](O)[C@H](O)[C@H](O)CO [D-Mannitol]
approximate change in surviving CFU (log10) (Biolog plate: PM1, Biolog well: B11): 2.19

O=C(O)CC(O)C(=O)O (racemic) [D,L-Malic Acid]
approximate change in surviving CFU (log10) (Biolog plate: PM1, Biolog well: C3): 1.05

COC(=O)C(C)=O [Methyl Pyruvate]
approximate change in surviving CFU (log10) (Biolog plate: PM1, Biolog well: G10): 0.0644

O=C(O)C[C@H](O)C(=O)O [L-Malic Acid]
approximate change in surviving CFU (log10) (Biolog plate: PM1, Biolog well: G12): 1.01

O=C(O)[C@H]1OC(O)[C@H](O)[C@@H](O)[C@H]1O (stereo partly drawn) [D-Galacturonic Acid]
approximate change in surviving CFU (log10) (Biolog plate: PM1, Biolog well: H10): 1.09

OC1OC[C@@H](O)[C@@H](O)[C@@H]1O (stereo partly drawn) [D-Arabinose]
approximate change in surviving CFU (log10) (Biolog plate: PM2, Biolog well: B5): 0.408

OC[C@@H]1OC(O)[C@@H](O)[C@H](O)[C@H]1O (stereo partly drawn) [L-Glucose]
approximate change in surviving CFU (log10) (Biolog plate: PM2, Biolog well: C2): 1.22

CO[C@H]1O[C@H](CO)[C@@H](O)[C@H](O)[C@H]1O [a-Methyl-D-Glucoside]
approximate change in surviving CFU (log10) (Biolog plate: PM2, Biolog well: C6): 1.2

OCc1ccccc1O[C@@H]1O[C@H](CO)[C@@H](O)[C@H](O)[C@H]1O [Salicin]
approximate change in surviving CFU (log10) (Biolog plate: PM2, Biolog well: D2): 0.0215

OC[C@H]1O[C@H](OC[C@H]2O[C@H](OC[C@H]3O[C@H](O[C@]4(CO)O[C@H](CO)[C@@H](O)[C@@H]4O)[C@H](O)[C@@H](O)[C@@H]3O)[C@H](O)[C@@H](O)[C@H]2O)[C@H](O)[C@@H](O)[C@H]1O [Stachyose]
approximate change in surviving CFU (log10) (Biolog plate: PM2, Biolog well: D5): 1.37

CC(=O)N[C@@H](CO)[C@@H](O)[C@H](O)[C@H](O)CO [N-Acetyl-D-Glucosaminitol]
approximate change in surviving CFU (log10) (Biolog plate: PM2, Biolog well: D9): 0.944

From the supplement of paper PMC11738630
